Laboratory results from the supplement of paper PMC6522484.
± gives the standard deviation of the averaged measurements.

Experiments:
[1] = test system: DLD1; experiment: cell viability (CellTiter-Glo) relative to plate median (fraction of plate median); higher = more viable cells; conditions: 5 µM; treatment time 24 h; reporter: 7TFP
Method in brief: (§1)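 Library compounds were added at a final concentration of 5 µM for 24 h to colorectal cancer cells stably transduced with a lentiviral TCF/Wnt firefly luciferase reporter. Reported values are firefly luciferase or CellTiterGlo luminescence, normalised per well to the plate median. Each value averages two independent replicates.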

[2] = test system: HCT116; experiment: as above; conditions: 5 µM; treatment time 24 h; reporter: TCF4/Wnt
Method in brief: as §1

[3] = test system: SW480; experiment: as above; conditions: 5 µM; treatment time 24 h; reporter: 7TFP
Method in brief: as §1

[4] = test system: DLD1; experiment: TCF/Wnt firefly luciferase reporter signal relative to plate median (fraction of plate median); higher = higher Wnt reporter signal; conditions: 5 µM; treatment time 24 h; reporter: 7TFP
Method in brief: as §1

[5] = test system: SW480; experiment: as above; conditions: 5 µM; treatment time 24 h; reporter: 7TFP
Method in brief: as §1

SMILES	cell viability [1]	cell viability [2]	cell viability [3]	TCF/Wnt firefly luciferase reporter signal [4]	TCF/Wnt firefly luciferase reporter signal [5]
Oc1c(Cl)cc(Cl)c2cccnc12	0.9925 ± 0.00071	1.02 ± 0.081	0.963 ± 0.033	1.03 ± 0.16	1.07 ± 0.021
O=CNc1ccccc1C(=O)O [N-Formylanthranilic acid]	0.936 ± 0.018	1.02 ± 0.021	0.92 ± 0.088	0.954 ± 0.12	0.689 ± 0.13
O=C1[C@H](CC[C@H](O)c2ccc(F)cc2)[C@@H](c2ccc(O)cc2)N1c1ccc(F)cc1	0.828 ± 0.15	1.01 ± 0.063	0.961 ± 0.084	0.952 ± 0.17	0.919 ± 0.11
CCc1cnn2c(NCc3ccc[n+]([O-])c3)cc(N3CCCC[C@H]3CCO)nc12 [Dinaciclib]	0.99 ± 0.042	0.779 ± 0.069	1.32 ± 0.12	0.57 ± 0.12	0.789 ± 0.035
O=NN(CCCl)C(=O)NCCCl	1.05 ± 0.014	1.06 ± 0.05	1.04	1.19 ± 0.021	1.045 ± 0.0071
O=C(O[C@@H]1Cc2c(O)cc(O)cc2O[C@@H]1c1cc(O)c(O)c(O)c1-c1c([C@H]2Oc3cc(O)cc(O)c3C[C@H]2OC(=O)c2cc(O)c(O)c(O)c2)cc(O)c(O)c1O)c1cc(O)c(O)c(O)c1	1.08 ± 0.05	1.15 ± 0.12	1.035 ± 0.0071	1.03 ± 0.11	1.01 ± 0.047
CC[C@@H](CO)NCCN[C@@H](CC)CO	0.963 ± 0.12	1.03 ± 0.021	1.02 ± 0.059	1.2 ± 0.05	1.19 ± 0.035
Cn1cnc2c1c(=O)[nH]c(=O)n2C	1.04 ± 0.028	1.16 ± 0.092	1.03 ± 0.035	1.17	1.09 ± 0.028
CNCCc1ccccn1	0.835 ± 0.059	0.979 ± 0.086	0.958 ± 0.027	1.08 ± 0.21	1.1 ± 0.05
COc1ccc(/C=C/C(=O)O)cc1OC	1.02 ± 0.045	1.06 ± 0.16	0.951 ± 0.083	1.01 ± 0.021	0.984 ± 0.021
CC(C)=CCc1c(O)cc(C)oc1=O	1.05 ± 0.17	1.07 ± 0.12	1.055 ± 0.0071	1.06 ± 0.1	1.03 ± 0.071
C=C(C)[C@@H]1CC[C@]2(C(=O)O)CC[C@]3(C)[C@H](CC[C@@H]4[C@@]5(C)CC[C@H](O)C(C)(C)[C@@H]5CC[C@]43C)[C@@H]12	1.03 ± 0.021	1.09	1.005 ± 0.0071	1.055 ± 0.0071	1.01 ± 0.014
Cc1c(OCC(F)(F)F)ccnc1C[S+]([O-])c1nc2ccccc2[nH]1 (stereo not given)	1.07 ± 0.14	1.02 ± 0.061	0.932 ± 0.0014	1.09 ± 0.021	0.959 ± 0.011
C[C@H]1CCC/C=C/C(=O)c2c(O)cc(O)cc2CC(=O)O1 [Dehydro-Curvularin]	0.9905 ± 0.005	1.08 ± 0.014	1.02 ± 0.03	1.095 ± 0.0071	1 ± 0.07
CC1(C)S[C@@H]2[C@H](NC(=O)COc3ccccc3)C(=O)N2[C@H]1C(=O)O	1.09 ± 0.021	1.05	1.01 ± 0.023	1.1 ± 0.028	1.08 ± 0.05
CO/N=C(\C(=O)N[C@@H]1C(=O)N2C(C(=O)OC(C)OC(C)=O)=C(COC(N)=O)CS[C@H]12)c1ccco1 (stereo not given in full)	1.03	1.05 ± 0.079	0.9685 ± 0.005	0.981 ± 0.027	1
Oc1ncnc2[nH]ncc12	0.939 ± 0.063	1.05 ± 0.12	1.07 ± 0.057	1.03	0.961 ± 0.11
C=C1CCC2C(CC2(C)C)C(=C)CC/C1=N/O (stereo not given)	1.03 ± 0.035	1.02 ± 0.11	1 ± 0.023	1.095 ± 0.0071	0.907 ± 0.037
CC(c1cc2ccccc2s1)N(O)C(N)=O (stereo not given)	1.03 ± 0.067	1.02 ± 0.057	1.05 ± 0.035	1.13 ± 0.014	0.946 ± 0.074
CC(=O)O[C@@H]1C[C@H]2C(C)(C)[C@@H](O)CC[C@]2(C)[C@H]2CC[C@@]3(C)[C@H](c4ccoc4)OC(=O)[C@H]4O[C@]43[C@@]21C [beta-DIHYDROGEDUNOL]	0.978 ± 0.028	1.08 ± 0.078	0.984 ± 0.021	1.02 ± 0.035	1.12 ± 0.085
C=CC(C1=CC(=O)C(OC)=CC1=O)c1ccc(O)cc1 (stereo not given)	1.01	1.1 ± 0.021	1.02	0.879 ± 0.0028	0.877 ± 0.12
CC1=C(/C=C/C(C)=C/C=C/C(C)=C/CO)C(C)(C)CCC1	0.974 ± 0.079	1.15 ± 0.042	1.04 ± 0.042	1.14 ± 0.042	1.04 ± 0.057
Cc1noc(NS(=O)(=O)c2ccc(N)cc2)c1C	0.904 ± 0.0057	1.04 ± 0.13	0.915 ± 0.044	1.02 ± 0.076	0.984 ± 0.079
COc1ccc(OC)c(C(O)CNC(=O)CN)c1 (stereo not given)	0.944 ± 0.067	0.912 ± 0.064	1.03 ± 0.035	1.06 ± 0.2	1.16 ± 0.092
Cc1oc(=O)c2c(O)cccc2c1CO [8-Hydroxy-4-hydroxymethyl-3-methyl-isocumarin]	0.926 ± 0.032	0.925 ± 0.027	0.98 ± 0.021	1.01 ± 0.13	0.993 ± 0.0099
CNS(=O)(=O)c1ccc(NC(=O)c2ccccc2C(=O)O)cc1	1.03 ± 0.098	1.04 ± 0.042	1.04 ± 0.072	0.967 ± 0.013	1.085 ± 0.0071
CC1(C)OC(=O)NC1=O	0.893 ± 0.18	0.9705 ± 0.0064	0.965 ± 0.092	1.08 ± 0.11	0.932 ± 0.14
N=C(N)NCCCCNC(=N)N	0.922 ± 0.0085	0.978 ± 0.1	0.965 ± 0.017	0.994 ± 0.14	1.04 ± 0.067
O=C(Oc1cc(O)cc2c1C[C@@H](OC(=O)c1cc(O)c(O)c(O)c1)[C@@H](c1cc(O)c(O)c(O)c1)O2)c1cc(O)c(O)c(O)c1	1.06 ± 0.028	1.1 ± 0.12	1.04 ± 0.021	0.89 ± 0.0071	0.951 ± 0.048
CCSC(=N)N	0.954 ± 0.046	0.948 ± 0.073	0.9995 ± 0.00071	0.99 ± 0.028	0.963 ± 0.031
